# PubChem BioAssay
# Molecular target: E3 ubiquitin-protein ligase XIAP (Homo sapiens) (UniProt P98170)
# Assay: small molecules binding XIAP protein – biophysical, small-molecule microarray, fluorescence 635 nm, primary screen (AID 1181);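 note: score merges 667 nm emission and signal to noise over triplicate slides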
# Settings: higher = more signal
# Chain of E3 ubiquitin-protein ligase XIAP (Homo sapiens) (P98170 whole entry, looked up): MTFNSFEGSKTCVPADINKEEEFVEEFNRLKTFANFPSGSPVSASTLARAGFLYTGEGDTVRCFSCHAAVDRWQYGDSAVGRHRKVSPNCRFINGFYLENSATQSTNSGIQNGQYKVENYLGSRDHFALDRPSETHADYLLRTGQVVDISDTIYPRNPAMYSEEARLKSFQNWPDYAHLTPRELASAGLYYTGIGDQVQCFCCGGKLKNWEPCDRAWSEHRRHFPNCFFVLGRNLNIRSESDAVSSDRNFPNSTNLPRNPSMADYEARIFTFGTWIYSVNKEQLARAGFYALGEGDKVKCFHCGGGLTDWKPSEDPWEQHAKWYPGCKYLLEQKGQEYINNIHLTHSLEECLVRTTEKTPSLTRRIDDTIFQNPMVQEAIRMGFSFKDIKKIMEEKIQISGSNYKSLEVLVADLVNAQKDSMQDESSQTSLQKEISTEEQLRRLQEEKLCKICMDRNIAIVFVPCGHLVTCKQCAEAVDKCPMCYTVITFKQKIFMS
row,Compound,composite z-score
1,O=C1OCC=C[C@H]2OC34C=CCN(CCN5CCOCC5)C(=O)[C@H]3N(CCCO)C(=O)[C@@H]4[C@@H]12 (stereo partly specified),0.0222
2,[N-]=[N+]=Nc1ccccc1C[C@@]1(C(=O)NCCN2CCOCC2)N=C(c2ccc(OCCCO)cc2)O[C@@H]1c1ccccc1,0.0831
3,COc1ccc(C(=O)Nc2ccc(CN3C(=O)[C@@]4(O[C@@H](CCO)[C@H]([Si](C)(C)c5ccc(OC)cc5)[C@H]4C)c4ccccc43)cc2)cc1,-0.172
4,CC(C)(C)OC(=O)CC[C@@]1(C(N)=O)N=C(c2ccc(OCCCO)cc2)O[C@@H]1c1ccccc1,-0.18
5,COc1ccc(C(=O)Nc2ccc(CN3C(=O)[C@@]4(O[C@@H](CC(=O)N5CCC[C@H]5CO)[C@H]([Si](C)(C)c5ccc(OC)cc5)[C@H]4C)c4ccccc43)cc2)cc1,0.0774
6,CN1C(=O)C2C=CC(C(O)C3CCCCC3)N(Nc3ccc([N+](=O)[O-])cc3[N+](=O)[O-])C2C1=O (stereo unspecified),0.618
7,CN1C(=O)C2C=CC(C(O)Cc3ccccc3)N(Nc3ccccc3)C2C1=O (stereo unspecified),-0.189
8,COc1ccc(CCNC(=O)[C@@]2(Sc3ccc(C)cc3)CC(=O)N(C3CCCCC3)[C@@H]2c2ccc(CO)cc2I)cc1,-0.276
9,O=C1OCCC/C=C\[C@H]2OC34C=CCN(CCN5CCOCC5)C(=O)[C@H]3N(CCCO)C(=O)[C@@H]4C12 (stereo partly specified),0.138
10,C=CCC(OC(C)=O)[C@@H]1[C@@H](N(Cc2ccc(-c3ccccc3)cc2)C(=O)Cc2ccc(F)cc2)c2cc(OCCCO)ccc2N1C(=O)c1ccc(-c2ccccc2)cc1 (stereo partly specified),-0.296
11,O=C(c1ccccc1)N1Cc2ccccc2[C@@H]2OC(c3ccc(OCCCO)cc3)=N[C@]2(Cc2ccccc2)C1=O,-0.102
12,COC(=O)C(CC#Cc1ccc2c(c1)[C@]1(C(=O)N2)[C@H](C(=O)O)[C@H]2C(=O)O[C@H](c3ccccc3)[C@H](c3ccccc3)N2[C@@H]1c1ccc(O)cc1)C(=O)OC,-0.165
13,O=C1NCC(=O)N2[C@@H]1C[C@@H](C(=O)O)[C@H]2c1cccc(OCCO)c1,3.93
14,C=CCNC(=O)[C@@H]1[C@H]2C(=O)O[C@H](c3ccccc3)[C@H](c3ccccc3)N2[C@H](c2ccc(OCCO)cc2)[C@@]12C(=O)Nc1ccc(C#CCCO)cc12,-0.157
15,C=C(/C(=C/C[C@@H](OC(C)=O)c1ccc(OCCO)cc1)c1cnc2ccccc2c1)C(C)C,0.287
16,CN(C)C(=O)[C@]1(Cc2ccccc2N=[N+]=[N-])N=C(c2ccc(OCCCO)cc2)O[C@@H]1c1ccccc1,-0.141
17,COc1ccc(CCN2C(=O)[C@@]3(c4ccc([N+](=O)[O-])cc4)CC(=O)N(C4CCCCC4)[C@@H]3c3ccc(CO)cc32)cc1,-0.167
18,C[N+](C)(C)CCCCNC(=O)[C@H]1C[C@H]2C(=O)N[C@@H](Cc3ccccc3)C(=O)N2[C@H]1c1ccc(O)cc1,-0.355

row,Compound,composite z-score
1,O=C1O[C@H](c2ccccc2)[C@H](c2ccccc2)N2[C@H]1[C@@H](C(=O)N1CCN(c3ncccn3)CC1)[C@]1(C(=O)Nc3ccc(C#CC4=CCCCC4)cc31)[C@H]2c1ccc(O)cc1,-0.0559
2,COC(=O)[C@@]1(Cc2ccccc2)[C@H]2c3cc(C(=O)N(C)C)n(CCSCCO)c3C[C@H]2CN1C(=O)c1ccccc1,0.212
3,CC(C)OC(=O)C=C1C[C@@H](c2ccccc2C(F)(F)F)O[C@@H](c2ccccc2C(F)(F)F)O1,0.193
4,COCCCNC(=O)[C@@]1(Cc2ccccc2)N=C(c2ccc(OCCCO)cc2)O[C@H]1c1ccccc1,-0.0376
5,CCCCC=C[C@@H](NC(=O)Oc1cccc(C(F)(F)F)c1)c1ccccc1,0.0748
6,O=C1C2C=CC(C(O)C(c3ccccc3)c3ccccc3)N(n3cnnc3)C2C(=O)N1Cc1ccccc1 (stereo unspecified),0.223
7,Cc1ccc(S[C@]2(C(=O)NCC(C)C)CC(=O)N(Cc3cc(C(F)(F)F)cc(C(F)(F)F)c3)[C@@H]2c2ccc(CO)cc2I)cc1,-0.17
8,COc1cc2c(cc1O)C(C1CC1)N(Cc1cc3c(cc1Br)OCO3)CC2 (stereo unspecified),0.0761
9,CCCCC(=C=CC[C@@H](O)c1ccccc1OCCO)CCO,-0.24
10,C=CCOC(=O)[C@@H]1[C@H]2C(=O)O[C@H](c3ccccc3)[C@H](c3ccccc3)N2[C@H](c2ccc(OCCOC(=O)[C@@H]3C[C@@H]4C(=O)N[C@@H](Cc5ccccc5)C(=O)N4[C@@H]3c3ccc(O)cc3)cc2)[C@@]12C(=O)Nc1ccc(I)cc12,0.104
11,C=CCNC(=O)[C@@H]1[C@H]2C(=O)O[C@H](c3ccccc3)[C@H](c3ccccc3)N2[C@H](c2ccc(OCCO)cc2)[C@@]12C(=O)Nc1ccc(C#Cc3ccc(OC)cc3)cc12,0.0181
12,CCOC(=O)C[C@H]1[C@H](OC(=O)Cc2ccc3c(c2)OCO3)[C@@H](NC(=O)c2ccc(-c3ccccc3)cc2)c2cc(OCCCO)ccc2N1C(=O)c1ccc2ccccc2n1,-0.102
13,Cc1ccc(S[C@]2(C(=O)NCC(F)(F)F)CC(=O)N(C(C)C)[C@@H]2c2ccc(CO)cc2I)cc1,-0.0013
14,C=CCC(OC(C)=O)[C@@H]1[C@@H](N(Cc2ccc(-c3cccc(C(F)(F)F)c3)o2)C(=O)Cc2ccc(F)cc2)c2cc(OCCCO)ccc2N1C(=O)Cc1ccc(OC)cc1 (stereo partly specified),0.0181
15,COCCCN1C(=O)[C@@]2(Cc3ccccc31)c1ccccc1C(=O)N(Cc1ccccc1C(F)(F)F)[C@H]2c1ccc(CO)cc1,-0.0373
16,CCOC1=C2C(CN(S(=O)(=O)c3ccc(C)cc3)C2c2ccc(C)cc2)C2C(=O)N(c3ccccc3)C(=O)C2C1 (stereo unspecified),-0.0773
17,CC(C)(C)OC(=O)CC[C@@]1(C(=O)NCC(O)CO)N=C(c2ccc(OCCCO)cc2)O[C@@H]1c1ccccc1N=[N+]=[N-] (stereo partly specified),0.201
18,[N-]=[N+]=NCc1ccccc1C[C@]1(C(=O)N2CCOCC2)N=C(c2ccc(OCCCO)cc2)O[C@H]1c1ccccc1N=[N+]=[N-],-0.113
